According to PubChem BioAssay (NCATS):
Inconclusive results are not listed. A call without a number means that no potency is given here. Values without a mark were called inactive. Calls of active or inactive are those of the source. Calls follow the shape of the dose curve; as a rule, active = well fitted inhibition curve with a large enough effect; inconclusive = small, poorly fitted or top-dose-only effect; inactive = no such curve, though single readings can be large or run the other way.

What follows are molecules tested against Retinaldehyde dehydrogenase 3 (Homo sapiens) (UniProt P47895) (assay: qHTS for Inhibitors of the Aldehyde Dehydrogenase Family (ALDH1A3) Primary screen (AID 2061315)). Details: ALDH inhibition qHTS; series mostly up to 56 µM.
Potency is read from the fitted curve at half-maximal effect.

SMILES | Potency | activity change, negative = inhibition
CC(=O)c1ccc(N2CCN(S(=O)(=O)c3ccc4[nH]c(=O)[nH]c4c3)CC2)cc1 | inactive | –
COc1cc(O)c([C@H](CC(=O)N2CC(C)CC(C)C2)c2ccc3c(c2)OCO3)c(OC)c1 (stereo not given in full) | inactive | –
COc1ccc(C2c3c(nc(CCc4ccccc4)[nH]c3=O)Oc3ccc4ccccc4c32)cc1OC (stereo not given) | inactive | –
COc1ccc2ncnc(NCc3cccs3)c2c1-c1ccc2c(c1)OCO2 | inactive | –
Cc1ccc([S+](=O)([O-])Nc2nn3c(=O)c4ccccc4nc3s2)cc1C | inactive | –
CCN(Cc1cccs1)c1ncnc2ccc(-c3ccc4c(c3)OCO4)cc12 | inactive | –
COc1ccc(CC(NC(C)=O)C(=O)O)cc1 (stereo not given) | inactive | –
O=C1c2ccccc2NC(c2ccc(-c3cccc(Cl)c3)o2)N1O (stereo not given) | inactive | –
O=C(Nc1ccc2ccccc2c1)Nc1nnc(-c2ccccn2)s1 | inactive | –
NC(=O)C1CCN(c2nc(-c3cccc4sc5ccccc5c34)cs2)CC1 | inactive | –
c1cncc(-c2ccc3ncnc(NCc4ccc5c(c4)OCO5)c3c2)c1 | inactive | –
Cc1ccnc(NC(=S)N2CCN(c3ccc(F)cc3)CC2)c1 | inactive | –
CCn1cnc2c(Nc3ccc(Cc4cccnc4)cc3)nc(C#N)nc21 | inactive | –
Cc1cc(C)nc(NC(=S)N2CCN(c3ccc(Cl)nn3)CC2)c1 | inactive | –
CC(Nc1ncnc2ccc(-c3ccc4c(c3)OCO4)cc12)c1ccco1 (stereo not given) | inactive | –
Cc1ccc(NS(=O)(=O)c2cc3c(cc2-c2ccsc2)NC(=O)CO3)cc1C | inactive | –
Cc1cc(C)nc(NC(=S)N2CCN(c3cccc(OC(F)(F)F)c3)CC2)c1 | inactive | –
COc1ccnc(CS(=O)c2nc3cc(OC(F)F)ccc3[nH]2)c1OC (stereo not given) | 31.6 µM (active) | –
COc1cc2c(cc1OC)CN(C(=O)/C=C/c1c(-c3ccccc3)n(C)c3ncccc13)CC2 | inactive | –
CS(=O)(=O)Nc1cccc(-c2cc(F)c(S(=O)(=O)N3CCN(S(=O)(=O)c4ccc5c(c4)OCCO5)CC3)cc2F)c1 | inactive | –

SMILES | Potency | activity change, negative = inhibition
Cc1cc(C)nc(NC(=S)N2CCN(c3cncs3)CC2)c1 | inactive | –
O=S1(=O)N=C(Oc2ccc(Br)cc2)c2ccccc21 | inactive | –
O=c1c2ccccc2nc2sc(NS(=O)(=O)c3ccc4c(c3)CCC4)nn12 | inactive | –
COc1cccc(CNc2ccc(S(=O)(=O)Nc3cccs3)cc2)c1O | – | -2.44% [at 11.2 µM]
Cc1ccsc1CN(C)c1ncnc2ccc(-c3ccc4c(c3)OCO4)cc12 | inactive | –
CC(C)(C)OC(=O)N1CCN(c2ccc(NCc3cc(-c4ccc(C#N)cc4)co3)cc2)CC1 | inactive | –
CNc1cccc(S(=O)(=O)N2CCCN(S(=O)(=O)c3ccc4c(c3)OCCO4)CC2)c1 | inactive | –
Cc1csc(CNc2ncnc3ccc(-c4ccc(CO)o4)cc23)n1 | inactive | –
COc1ccc(C2c3ccc4ccccc4c3Oc3ncn(CCN4CCOCC4)c(=N)c32)cc1OC (stereo not given) | inactive | –
CN(C)c1cccc(-c2ncnc(N3CCC(C(N)=O)CC3)n2)c1 | inactive | –
Cc1cc(C=CC#N)cc(C)c1Nc1nc(Nc2ccc3scnc3c2)c2[nH]cnc2n1 | inactive | –
CCCCOc1ccc(S(=O)(=O)n2c(C)nc3ccccc32)cc1 | inactive | –
CC(C)c1ccc(NC(=O)C(c2ccccc2)N(C)C(=O)Cc2c[nH]c3ccccc23)cc1 (stereo not given) | inactive | –
CC(C)Oc1ccc(-c2csc(N3CCC(C(N)=O)CC3)n2)cc1 | inactive | –
N#Cc1c(-c2ccc(-c3ccccc3)cc2)no[n+]1[O-] | inactive | –
CC(=O)Nc1sc2c(c1-c1cc3ccccc3s1)CCNC2 | inactive | –
Cc1cc(C)nc(NC(=S)N2CCN(c3cc(C(F)(F)F)nc4ccc(C(F)(F)F)cc34)CC2)c1 | inactive | –
CC(=O)N1CCN(c2cccc(Nc3nn4c(=O)c5ccccc5nc4s3)c2)CC1 | inactive | –
COc1ccc(-c2cnc(N3CCC(C(N)=O)CC3)s2)cc1OC | inactive | –
N#Cc1ccc(-c2ccc(-c3nc4ccccc4c(=O)[nH]3)o2)cc1 | inactive | –

The molecules below were run against Aldehyde dehydrogenase 1A1 (Homo sapiens) (UniProt P00352) (assay: qHTS for Inhibitors of the Aldehyde Dehydrogenase Family (ALDH1A1) Confirmatory screens (AID 2061316; also: nearly all actives have a fitted effect of over 65% in size)). Details: ALDH inhibition qHTS; series mostly up to 47.3 µM.

SMILES | Potency
Cc1ccc([S+](=O)([O-])Nc2nn3c(=O)c4ccccc4nc3s2)cc1C | 12.7 µM (active)
O=C1c2ccccc2NC(c2ccc(-c3cccc(Cl)c3)o2)N1O (stereo not given) | 22.5 µM (active)
O=S1(=O)N=C(Oc2ccc(Br)cc2)c2ccccc21 | 12.7 µM (active)
O=c1c2ccccc2nc2sc(NS(=O)(=O)c3ccc4c(c3)CCC4)nn12 | 8.96 µM (active)
COc1cccc(CNc2ccc(S(=O)(=O)Nc3cccs3)cc2)c1O | 0.634 µM (active)
